SNCA expr inh: inhibitors of alpha-synuclein (SNCA) gene expression; Potency, µM (top dose mostly 57.2 µM), for inactives: top-dose activity change, negative = inhibition, most hits filed as inhibitors; HEK-293 SNCA-luciferase knock-in, luminescence, 24 h; actives 0.17% (n = 140,000); AID 1671194;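 further: potency means the concentration at half of the fitted maximal effect; plate controls were DMSO cells for no effect and cell-free wells for full effect; nearly all actives have a fitted effect of over 45% in size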
KDM5B inh: inhibitors of human KDM5B histone demethylase. Q9UGL1. KDM5B demethylase, FDH-coupled NADH fluorescence (FDH is formaldehyde dehydrogenase). Potency, µM (top dose mostly 57.7 µM), hits mostly inhibitors. actives 2.6% (n = 220,000); further: potency means the concentration at half of the fitted maximal effect; 0% is about no effect; nearly all actives have a fitted effect of over 70% in size
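qHTS format, multiple compound concentrations. Buffer 50 mM HEPES pH 7.5/0.01% Tween-20; 200 nM KDM5BΔAP final; 10 min compound preincubation; substrate-mix levels 12.5 µM peptide, 25 µM α-KG, 0.25 mM NAD⁺; 30 min RT; ΔRFU.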
SNCA viab count: counter-screen for SNCA expression inhibitors: cell viability | HEK-293-SNCA-luc viability, GF-AFC fluorescence, 24 h | Potency, µM (doses to about 57.1 µM), for inactives: at the highest dose activity change, negative = cytotoxicity, most hits filed as cytotoxic | actives 0.12% (n = 150,000) | AID 1671193;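 further: potency means the concentration at half of the fitted maximal effect; 0% = DMSO-treated cells and -100% = medium-only wells without cells; nearly all actives have a fitted effect of over 30% in size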
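HEK-293-SNCA-luc cells (1500/well) plated 24 h, then exposed 24 h to a dilution series; GF-AFC added 30 min at 37C, fluorescence 405/540 nm; normalised to medium-only and DMSO wells, Hill fit.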
IP6K1 inh: inhibitors of human IP6K1; AID 1645851; actives 0.81% (n = 140,000); activity change, % (series mostly up to about 58 µM); IP6K1 kinase, ADP-Glo luminescence, 2 h; hits give low values; in the data active means activity change below about -25%; further: on the % scale 0 is the no-effect control and ±100 the full control effect
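ADP-Glo luminescence measures ADP made by human IP6K1 during a 2 h RT reaction with ATP/IP6 (mix at 1.3 mM/130 uM); top library doses 57.5 and 19.1 uM final.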
An asterisk follows results filed as active; i = inactive; u = inconclusive; x = not tested or not shown; ! = a repeat was not active; [ ] = dose if it differs, or a comment. Sampled rows, rich in hits. Any-hit rate of the full collection: about 2.8%. Unless noted, the call rests on the fitted dose curve; in most records, active means well fitted curve in the direction sought with a large enough effect; inconclusive means small, poorly fitted or top-dose-only effect, or another doubt; inactive means no such curve, though single readings can be large; an effect the other way counts as inactive or inconclusive.

SMILES	SNCA expr inh	KDM5B inh	SNCA viab count	IP6K1 inh
CCCn1nccc1C(=O)NCc1cccnc1Oc1ccc(C)nc1	-3%	32µM*	0%	-14
Cc1cc(CNC(=O)C2(C(N)=O)CC2)c2[nH]c(-c3ccccc3)c(C)c2c1	u	28µM*	-22%	23
CC(C)(C)c1ccc(-c2cc(C[C@H]3CNCC[C@H]3CC(=O)N3CCN(c4ccccn4)CC3)no2)cc1	-4%	i	u	7
O=C(c1ccc(=O)[nH]c1)N1CCC(C(=O)N2CCc3c(nc4cc(-c5ccccc5)[nH]n4c3=O)C2)CC1	3%	u	4%	7
Cc1ccc(S(=O)(=O)CCC(=O)OCC(=O)NC(C)C(C)C)cc1 (stereo not drawn)	x	i	x	x
Cc1c(-c2ccccc2)[nH]c2c(CNC(=O)CCn3cnnn3)cc(Cl)cc12	11%	25µM*	-3%	-14
COc1ccc(OCC(=O)N2CCCC3(C2)Nc2cccnc2NC3=NC2CCCC2)cc1 (stereo not drawn)	-12%	25µM*	-13%	17
CCN(CC)c1cc(CCC(=O)N2CCC(C)CC2)ccn1	u	25µM*	-19%	0
O=C(NC1CCCCC1)c1ccc2c(c1)sc1nc(-c3ccc(F)cc3)cn12	20%	i	-9%	13
Cc1noc(C)c1CNC(=O)CC(C)(C)C	3%	i	-10%	8
COc1ccc(Cl)cc1C(=O)NCc1nnc2ccc(-c3ccc(Cl)cc3)nn12	-24%	i	-7%	11
O=C(NCc1cccnc1)c1nc(-c2ccccc2)cc2[nH]ccc12	-12%[87.6 µM]	35µM*	-5%[87.6 µM]	-8
Cc1nc(NC2CCCC2)ncc1C(=O)O	-9%	u	8%	-3
N#Cc1cccc(-c2cn3c(n2)N(C(=O)CC2CCCC2)CCC3)c1	59%	20µM*	6%	15
CCCc1noc(-c2cccn3c(CNC(=O)c4ccc(F)cc4Cl)nnc23)n1	u	14µM*	6%	4
O=C(NCc1nnc2ccc(-c3ccccc3)nn12)c1cccc(Br)c1	-22%	22µM*	-26%	15
Cn1ncc2c(C(=O)NCc3cccnc3)cc(-c3ccc([S+](C)(=O)[O-])cc3)nc21	8%	79µM*	-15%	-4
CCOc1ccccc1CN1CCC2(CCN([S+](=O)([O-])c3cccc(C(F)(F)F)c3)CC2)Oc2ccccc21	-13%	13µM*	4%	0
Cc1nn(-c2ccccc2)nc1C(=O)N[C@H](C)c1onc(-c2ccc(F)cc2)c1C(=O)O	6%	32µM*	0%	9
Cn1nc(-c2ccc(NC3CCCCC3)c([N+](=O)[O-])c2)c2ccccc2c1=O	x	i	x	x
O=C(NCc1nnc2cc(-c3nc(C4CC4)no3)ccn12)C1CCC1	u	25µM*	-10%	-1
Cc1cc(F)cc(CN2CCc3nc(C(=O)Nc4ccccc4)oc3CC2)c1	24%[87.6 µM]	28µM*	-6%[87.6 µM]	12
O=C(NCc1nnc2ccc(-c3ccc(F)cc3)nn12)c1cccc(C(F)(F)F)c1	-5%	28µM*	-14%	12
CC(Cn1cncn1)Nc1ccc(-c2nc(Cc3ccc(F)cc3)no2)cn1 (stereo not drawn)	48%	25µM*	5%	4
C=CCNC(=O)[C@@H]1Cc2cn(CC#CC)c3cccc(c23)[C@H](CC(C)C)N1	-17%[87.6 µM]	i	1%[87.6 µM]	-12
SMILES	SNCA expr inh	KDM5B inh	SNCA viab count	IP6K1 inh
Cc1ccccc1C(CC(=O)Nc1ccc(-c2ccno2)cc1)n1cccc1 (stereo not drawn)	x	i	x	x
CCCCC(=O)Nc1ccc(OCC)c2ncccc12	x	i	x	x
CCNC(=O)Cc1c[nH]c2ncc(-c3cccnc3OC)cc12	13%[87.6 µM]	40µM*	8%[87.6 µM]	-14
C[S+](=O)([O-])NCCNC(=O)c1ccc(-c2cccc(C(F)(F)F)c2)cc1	x	x	x	0
COCCNc1ncccc1-c1noc([C@@H]2CCCN2Cc2ccccn2)n1	u	32µM*	-26%[87.6 µM]	-12
Fc1ccccc1CN1CCC[C@H]1c1nc(-c2ccnc(N3CCOCC3)c2)no1	18%[87.6 µM]	u	-5%[87.6 µM]	13
CCCC(O)CN1CCC(=O)N(C2CCCC2)Cc2cc(F)ccc21 (stereo not drawn)	x	x	x	6
Cc1cccc(C)c1-c1nc(C(=O)NCc2ccc3c(c2)OCO3)n2ccccc12	29%	28µM*	5%	6
C#CCNC(=O)c1cc(-c2ccccc2OC)c2cnn(C)c2n1	73%	89µM*	-18%	-6
CCC(=O)N1CCc2c(sc3ncnc(N4CCN(C)CC4)c23)C1	8%	u	-5%	-3
CCS(=O)(=O)N1CCC(Nc2cccnc2)C1 (stereo not drawn)	-1%	22µM*	4%	7
Cc1ccc2cc(CCCl)c(Cl)nc2c1	x	i	x	x
Cn1cnc2ccc(-c3ccsc3)nc2c1=O	12%[87.6 µM]	35µM*	-9%[87.6 µM]	-2
O=C(NC1CCCC1)N1CCCN(c2nc3ncccc3o2)CC1	35%[87.6 µM]	28µM*	-2%[87.6 µM]	0
CCC(=O)c1cc2c(cc1NC(=O)c1ccco1)OCCO2	x	i	x	x
O=C(NCc1csc(-c2cnccn2)n1)C1CNCCO1 (stereo not drawn)	-8%	u	6%	-4
COCc1ccc2c(c1)c(OC(C)(C)C(=O)NC1CCC(O)CC1)nn2Cc1ccccc1 (stereo not drawn)	-2%	25µM*	3%	9
Cc1noc(C)c1[S+](=O)([O-])N1CCCN(c2ccc3nnc(-c4ccccc4)n3n2)CC1	x	x	x	-9
O=C(NCc1cccs1)C1CCN(c2nc3ncccc3o2)CC1	12%[87.6 µM]	32µM*	7%[87.6 µM]	-1
O=c1cc(N2CCOCC2)oc2c(-c3ccccc3F)nccc12	-3%[87.6 µM]	u	u	-21
O=C(NCCN1CCCC1)c1cc2cn(C3CC3)cc2s1	-23%	10µM*	3%	3
Cc1ccc(S(=O)(=O)NC2CCN(C(=O)Cc3ccc(F)cc3)CC2)cc1	x	i	x	x
O=c1c2nc(N3CCC(c4ccccc4)CC3)ccc2ncn1C1CC1	1%[87.6 µM]	35µM*	-6%[87.6 µM]	3
COCCN(Cc1ccccn1)Cc1cc(=O)c2cc(C)cc(C)c2[nH]1	2%	28µM*	-4%	-3
COc1cc(C2CC(=O)Nc3c2c(C)nn3-c2ccc(C)cc2)cc(OC)c1O (stereo not drawn)	x	i	x	x
